PubChem BioAssay
Activity calls are given as the source filed them.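 Rule for the calls, unless noted: active = thallium flux through the channel raised or lowered by more than 3 SD from vehicle-only wells, actives on both sides; inactive = the rest.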

What was measured:
F380Y = assay: modulators of BK channel variants, profiling panel, selectivity assay, cell-based, U2OS BacMam, thallium flux, beta subunits (AID 1259406); conditions: at 30 µM;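 note: initial slope of Thallos dye fluorescence rise after thallium is added; log ratio against the mean of 0.3% DMSO vehicle wells on the same plate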
F380Y/beta1 = assay: as above; conditions: at 30 µM
F380Y/beta2Delta = assay: as above; conditions: at 30 µM
F380Y/beta4 = assay: as above; conditions: at 30 µM
[1] = biological target: Calcium-activated potassium channel subunit alpha-1 (Homo sapiens) + Leucine-rich repeat-containing protein 26 (Homo sapiens) (UniProt Q12791+Q2I0M4); assay: as above; conditions: F380Y/Slo1WT/gamma1, at 30 µM
Chain of Calcium-activated potassium channel subunit alpha-1 (Homo sapiens) + Leucine-rich repeat-containing protein 26 (Homo sapiens) (Q2I0M4 whole entry, looked up, one chain of several): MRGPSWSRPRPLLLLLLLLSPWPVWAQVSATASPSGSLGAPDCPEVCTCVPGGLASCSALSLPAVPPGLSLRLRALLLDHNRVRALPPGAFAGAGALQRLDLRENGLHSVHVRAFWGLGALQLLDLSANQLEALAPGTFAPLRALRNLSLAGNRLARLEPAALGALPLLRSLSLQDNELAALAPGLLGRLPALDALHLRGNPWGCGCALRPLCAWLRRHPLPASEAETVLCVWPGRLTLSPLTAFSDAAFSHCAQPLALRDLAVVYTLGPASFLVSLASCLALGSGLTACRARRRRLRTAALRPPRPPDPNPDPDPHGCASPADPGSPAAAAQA

R275C = assay: as above; conditions: at 30 µM
R275C/beta1 = assay: as above; conditions: at 30 µM
R275C/beta2Delta = assay: as above; conditions: at 30 µM
R275C/beta4 = assay: as above; conditions: at 30 µM
R275C/Slo1WT/beta2 = assay: as above; conditions: at 30 µM
[2] = UWB1.289 ovarian carcinoma cell growth inhibition, synergistic combos for chromothripsis tumors, BGB or cisplatin combos (AID 1671456; in the data active = inhibition above about 80%;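 note: cells exposed to compound for four days; 0% = vehicle DMSO and 100% = killing by high DMSO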); conditions: UWB1.289 ovarian carcinoma cells, stronger effect = higher value
[3] = LFS_MB_2R medulloblastoma cell growth inhibition, synergistic combos for chromothripsis tumors, cisplatin combos (AID 1671457; in the data active = inhibition above about 80%;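 note: cells exposed to compound for four days before readout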); conditions: LFS_MB_2R medulloblastoma cells, stronger effect = higher value
[4] = MDA-MB-436 breast carcinoma cell growth inhibition, synergistic combos for chromothripsis tumors, BGB or cisplatin combos (AID 1671458; call rule not given here;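 note: cells exposed for 96 hours; 0% = vehicle DMSO and 100% = killing by high DMSO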); conditions: MDA-MB-436 breast carcinoma growth inhibition, drug combinations, stronger effect = higher value
[5] = UWB1.289_BRCA1 ovarian cancer growth, cell-based, BGB or cisplatin combinations (AID 1671459; in the data active = inhibition above about 80%); conditions: UWB1.289 BRCA1 ovarian carcinoma, drug combinations, stronger effect = higher value
[6] = human astrocyte viability loss, single and combined drugs, cytotoxicity control for chromothriptic childhood tumor combination screen, cell-based, BGB or cisplatin IC20 combos (AID 1671460; in the data active = inhibition above about 80%;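 note: cells exposed to compounds for 96 hours before viability readout; 0% = vehicle and 100% = killing control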); conditions: Human astrocytes, drug combinations, stronger effect = higher value
[7] = growth inhibition of BT084 medulloblastoma cells, cell-based, ICGC_MB145, cisplatin and BGB IC40 combos (AID 1671461; in the data active = inhibition above about 80%;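 note: cells exposed to drugs for 96 hours; 0% = vehicle DMSO and 100% = high DMSO full killing control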); conditions: drug combinations, stronger effect = higher value
[8] = growth inhibition of RCMB18 medulloblastoma cells, cell-based, cisplatin and BGB IC40 combos (AID 1671462; in the data active = inhibition above about 80%;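 note: cells exposed to compound for four days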); conditions: stronger effect = higher value
[9] = growth inhibition of CRL1545 osteosarcoma cells, cell-based, cisplatin and BGB IC20 combos (AID 1671464; in the data active = inhibition above about 80%;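 note: cells exposed to compound for 96 hours before readout; 0% = vehicle DMSO and 100% = high DMSO killing control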); conditions: stronger effect = higher value
[10] = measured here: combination with cisplatin, at 0.5 µM

OCCOCCN1CCN(C2=Nc3ccccc3Sc3ccccc32)CC1
inactive: log fold change Tl+ flux (F380Y/beta2Delta) 0.0505 | log fold change Tl+ flux [1] 0.0336 | log fold change Tl+ flux (R275C) -0.011 | log fold change Tl+ flux (R275C/Slo1WT/beta2) -0.027
active: log fold change Tl+ flux (F380Y) 0.134 | log fold change Tl+ flux (F380Y/beta1) 0.105 | log fold change Tl+ flux (F380Y/beta4) 0.186 | log fold change Tl+ flux (R275C/beta1) 0.15 | log fold change Tl+ flux (R275C/beta2Delta) 0.106 | log fold change Tl+ flux (R275C/beta4) 0.142

COCc1c(C(C)C)nc(C(C)C)c(/C=C/[C@@H](O)C[C@@H](O)CC(=O)O)c1-c1ccc(F)cc1
inactive: log fold change Tl+ flux (R275C) 0.0107 | log fold change Tl+ flux (R275C/Slo1WT/beta2) 0.0728
active: log fold change Tl+ flux (F380Y) 0.216 | log fold change Tl+ flux (F380Y/beta1) 0.473 | log fold change Tl+ flux (F380Y/beta2Delta) 0.143 | log fold change Tl+ flux (F380Y/beta4) 0.268 | log fold change Tl+ flux [1] 0.103 | log fold change Tl+ flux (R275C/beta1) 0.391 | log fold change Tl+ flux (R275C/beta2Delta) 0.192 | log fold change Tl+ flux (R275C/beta4) 0.207

CNCC(O)c1ccc(O)c(O)c1 (configuration not stated)
inactive: log fold change Tl+ flux (F380Y) -0.0223 | log fold change Tl+ flux (F380Y/beta1) -0.0248 | log fold change Tl+ flux (F380Y/beta2Delta) 0.0367 | log fold change Tl+ flux (F380Y/beta4) -0.0084 | log fold change Tl+ flux [1] 0.0503 | log fold change Tl+ flux (R275C) 0.0399 | log fold change Tl+ flux (R275C/beta1) -0.0203 | log fold change Tl+ flux (R275C/beta2Delta) -0.0287 | log fold change Tl+ flux (R275C/beta4) -0.0313 | log fold change Tl+ flux (R275C/Slo1WT/beta2) -0.0974

C[C@]12C[C@H](O)[C@H]3[C@@H](CCC4=CC(=O)CC[C@@]43C)[C@@H]1CC[C@@H]2C(=O)CO
inactive: log fold change Tl+ flux (F380Y) 0.0367 | log fold change Tl+ flux (F380Y/beta1) 0.0921 | log fold change Tl+ flux (F380Y/beta2Delta) -0.00742 | log fold change Tl+ flux (F380Y/beta4) 0.0166 | log fold change Tl+ flux [1] 0.0373 | log fold change Tl+ flux (R275C) -0.04 | log fold change Tl+ flux (R275C/beta1) 0.00127 | log fold change Tl+ flux (R275C/beta2Delta) 0.0285 | log fold change Tl+ flux (R275C/beta4) 0.0631 | log fold change Tl+ flux (R275C/Slo1WT/beta2) 0.00421

NS(=O)(=O)c1cc(C(=O)O)c(NCc2ccco2)cc1Cl
inactive: log fold change Tl+ flux (F380Y) -0.0179 | log fold change Tl+ flux (F380Y/beta1) -0.0049 | log fold change Tl+ flux (F380Y/beta2Delta) -0.0211 | log fold change Tl+ flux (F380Y/beta4) 0.0269 | log fold change Tl+ flux [1] -0.028 | log fold change Tl+ flux (R275C) -0.0468 | log fold change Tl+ flux (R275C/beta1) -0.0154 | log fold change Tl+ flux (R275C/beta2Delta) -0.0184 | log fold change Tl+ flux (R275C/beta4) 0.000317 | log fold change Tl+ flux (R275C/Slo1WT/beta2) 0.0743

O=C(NCCN1CCOCC1)c1ccc(Cl)cc1
inactive: log fold change Tl+ flux (F380Y) -0.0393 | log fold change Tl+ flux (F380Y/beta1) -0.0206 | log fold change Tl+ flux (F380Y/beta2Delta) -0.0313 | log fold change Tl+ flux (F380Y/beta4) -0.0725 | log fold change Tl+ flux [1] -0.000886 | log fold change Tl+ flux (R275C) -0.0119 | log fold change Tl+ flux (R275C/beta1) -0.015 | log fold change Tl+ flux (R275C/beta2Delta) -0.0276 | log fold change Tl+ flux (R275C/beta4) -0.0049 | log fold change Tl+ flux (R275C/Slo1WT/beta2) -0.0216

O=C1CCc2ccc(OCCCCN3CCN(c4cccc(Cl)c4Cl)CC3)cc2N1
inactive: log fold change Tl+ flux (F380Y) 0.0772 | log fold change Tl+ flux (F380Y/beta1) 0.0377 | log fold change Tl+ flux (F380Y/beta2Delta) -0.00576 | log fold change Tl+ flux (F380Y/beta4) 0.0383 | log fold change Tl+ flux [1] -0.0185 | log fold change Tl+ flux (R275C) -0.0555 | log fold change Tl+ flux (R275C/beta1) 0.056 | log fold change Tl+ flux (R275C/beta2Delta) 0.0181 | log fold change Tl+ flux (R275C/beta4) 0.0353 | log fold change Tl+ flux (R275C/Slo1WT/beta2) 0.0373

CCN1CCC[C@H]1CNC(=O)c1cc(S(N)(=O)=O)ccc1OC
inactive: log fold change Tl+ flux (F380Y) -0.0719 | log fold change Tl+ flux (F380Y/beta1) 0.000794 | log fold change Tl+ flux (F380Y/beta2Delta) -0.0214 | log fold change Tl+ flux (F380Y/beta4) -0.00754 | log fold change Tl+ flux [1] 0.0207 | log fold change Tl+ flux (R275C) -0.000435 | log fold change Tl+ flux (R275C/beta1) -0.0215 | log fold change Tl+ flux (R275C/beta2Delta) -0.02 | log fold change Tl+ flux (R275C/beta4) 0.0473 | log fold change Tl+ flux (R275C/Slo1WT/beta2) -0.0273

Nc1[nH]c(=O)ncc1F
-11.3%: inhibition ([6]; measured here: combo with BGB IC20, at 0.5 µM)
-21.4%: inhibition ([4]; measured here: BGB combination, at 0.5 µM)
22.6%: inhibition [8, 10]
12.7%: inhibition ([8]; cisplatin combo, at 5 µM)
-21.7%: inhibition ([2]; measured here: inhibition with cisplatin combination, at 0.05 µM)
-29.1%: inhibition ([3]; measured here: combination with cisplatin, at 5 µM)
-54.4%: inhibition ([4]; measured here: cisplatin combination, at 0.5 µM)
-15.3%: inhibition ([6]; measured here: combo with cisplatin IC20, at 0.5 µM)
-1.42%: inhibition ([9]; single agent, at 5 µM)
-10.1%: inhibition ([5]; BGB combination, concentration series, at 5 µM)
-24.1%: inhibition [3, 10]
-29.7%: inhibition ([2]; measured here: inhibition with BGB combination, at 0.05 µM)
-1.76%: inhibition ([8]; measured here: BGB IC40 combination, at 0.05 µM)
-35%: inhibition ([7]; single agent, at 5 µM)
-7.2%: inhibition ([5]; cisplatin combination, concentration series, at 5 µM)
-20.1%: inhibition ([4]; measured here: BGB combination, at 5 µM)
-29%: inhibition ([7]; cisplatin combination, at 5 µM)
inactive: inhibition ([2]; at 0.5 µM) -7.68% | inhibition ([3]; at 0.5 µM) -27.6% | inhibition ([4]; at 0.5 µM) -31.1% | inhibition ([5]; at 0.5 µM) -22% | inhibition ([6]; at 0.5 µM) -16.9% | inhibition ([7]; at 0.5 µM) -18.1% | inhibition ([8]; at 0.5 µM) -4.87% | inhibition ([9]; at 0.5 µM) -33% | log fold change Tl+ flux (F380Y) 0.0331 | log fold change Tl+ flux (F380Y/beta1) 0.0164 | log fold change Tl+ flux (F380Y/beta2Delta) 0.0238 | log fold change Tl+ flux (F380Y/beta4) 0.00948 | log fold change Tl+ flux [1] 0.00877 | log fold change Tl+ flux (R275C) 0.0013 | log fold change Tl+ flux (R275C/beta1) -0.0522 | log fold change Tl+ flux (R275C/beta2Delta) 0.00516 | log fold change Tl+ flux (R275C/beta4) -0.00411 | log fold change Tl+ flux (R275C/Slo1WT/beta2) -0.0674
-7.67%: inhibition ([7]; cisplatin combination, at 0.5 µM)
-45.4%: inhibition ([9]; measured here: with cisplatin IC20 combination, at 0.5 µM)
-18.5%: inhibition ([7]; measured here: BGB IC40 combination 0.05 uM, at 0.05 µM)
-28.4%: inhibition ([4]; measured here: cisplatin combination, at 5 µM)
67.5%: inhibition ([8]; single agent, at 5 µM)
-16.8%: inhibition ([9]; single agent, at 0.05 µM)
-8.11%: inhibition ([9]; measured here: with BGB IC20 combination, at 0.5 µM)
